Source: PubChem BioAssay (several laboratories)
FBA Mtb inh – Mtb FBA enzyme inhibitors, primary screen, biochemical, fluorescence, strain H37Rv. Fructose-bisphosphate aldolase (Mycobacterium tuberculosis (strain ATCC 25618 / H37Rv)), …. hit rate 2.3% among 360,000. AID 588726, 2011. purified M. tuberculosis FBA, fluorescence read-out. inhibition, % at 1 µM
GDH-TPI counter-1 – GDH-TPI coupling enzyme inhibitors, primary screen, artefact control for M. tuberculosis FBA inhibitor project, biochemical, absorbance, full deck | GDH-TPI coupled enzyme counterscreen, NADH absorbance | inhibition, % at 4.8 µM | hit rate 1.2% among 360,000 | AID 588335, 2011; in the data active = inhibition above about 30%
BoNT-A LC inh2 – BoNT/A light chain protease inhibitors, primary screen, biochemical, flow cytometry, MLPCN library | AID 588499, 2011 | hit rate 0.17% among 360,000 | multiplex microsphere protease substrate cleavage | inhibition, % at 10 µM | Botulinum neurotoxin type A light chain protease (Clostridium botulinum A str. ATCC 3502); in the data active = inhibition above about 30%; inconclusive = no clear call, values can overlap the other calls
Bead autofluor – counter-screen for toxin protease inhibitors: compound fluorescence; compound autofluorescence counterscreen, microsphere flow cytometry; hits give high values; hit rate 3.1% among 360,000; fluorescence intensity (test concentration not listed); in the data active = fluorescence intensity above about 16000; inconclusive = no clear call, values can overlap the other calls
Anthrax LF inh2 – Bacillus anthracis LF protease inhibitors, primary screen, biochemical, multiplex microsphere, MLPCN library. Lethal factor (Bacillus anthracis), P15917. multiplex microsphere protease cleavage assay. inhibition, % at 10 µM. hit rate 0.12% among 360,000. AID 588501, 2011; in the data active = inhibition above about 30%; inconclusive = no clear call, values can overlap the other calls
Target sequence (P15917 whole entry, looked up): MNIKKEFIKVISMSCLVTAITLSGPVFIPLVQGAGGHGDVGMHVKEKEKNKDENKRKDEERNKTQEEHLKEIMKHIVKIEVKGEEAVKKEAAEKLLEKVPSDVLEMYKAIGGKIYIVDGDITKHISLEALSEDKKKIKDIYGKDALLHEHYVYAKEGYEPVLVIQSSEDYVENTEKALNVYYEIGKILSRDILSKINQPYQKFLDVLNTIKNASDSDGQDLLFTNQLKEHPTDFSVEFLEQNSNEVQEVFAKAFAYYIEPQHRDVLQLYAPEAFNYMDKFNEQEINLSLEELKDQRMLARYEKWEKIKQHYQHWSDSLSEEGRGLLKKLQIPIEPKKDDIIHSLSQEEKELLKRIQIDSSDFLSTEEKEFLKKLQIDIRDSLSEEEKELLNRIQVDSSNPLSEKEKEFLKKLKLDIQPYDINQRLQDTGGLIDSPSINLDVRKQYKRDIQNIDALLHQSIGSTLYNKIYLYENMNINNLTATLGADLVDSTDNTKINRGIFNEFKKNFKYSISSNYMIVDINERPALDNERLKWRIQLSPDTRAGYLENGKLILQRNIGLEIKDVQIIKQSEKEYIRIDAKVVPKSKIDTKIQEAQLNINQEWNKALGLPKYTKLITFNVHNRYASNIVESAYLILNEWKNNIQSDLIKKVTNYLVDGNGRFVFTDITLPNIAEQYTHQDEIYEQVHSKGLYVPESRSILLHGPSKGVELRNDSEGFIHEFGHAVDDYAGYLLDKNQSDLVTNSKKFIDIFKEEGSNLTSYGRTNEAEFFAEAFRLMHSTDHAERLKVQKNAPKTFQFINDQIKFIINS
BoNT-F LC inh – BoNT/F light chain protease inhibitors, primary screen, biochemical, flow cytometry, MLPCN library | Botulinum neurotoxin type F light chain protease (Clostridium botulinum) | Multiplex microsphere protease cleavage assay | inhibition, % at 10 µM | hit rate 0.22% among 360,000 | AID 588497, 2011; in the data active = inhibition above about 35%, passing the limit was not always enough; inconclusive = no clear call, values can overlap the other calls
Mtb FBA confirm – M. tuberculosis aldolase blockers, biochemical, fluorescence, strain H37Rv, confirmation | shares compounds with FBA Mtb inh | purified M. tuberculosis FBA, fluorescence read-out | inhibition, % at 1 µM | hit rate 78% among 5,600 | AID 651616, 2012
GDH-TPI counter-2 – GDH-TPI coupling enzyme inhibitors, artefact control for M. tuberculosis FBA inhibitor project, biochemical, fluorescence, high throughput | hit rate 81% among 5,600 | GDH-TPI coupled enzyme counterscreen | AID 652141, 2013 | shares compounds with FBA Mtb inh | inhibition, % at 1 µM; in the data active = inhibition above about 10%
Large screens that a line does not name were inactive (follow-up assays come after a bar, where shown). Rows were chosen to be rich in hits. Some 6.7% of all compounds tested hit in one or more screens of this group. Rule as the data show it, unless noted: active = inhibition above about 27%; inactive = the rest.

Cn1ccc2c(-c3ccc(C(F)(F)F)cc3)cc3c(c21)C1CCC3O1 (stereo unspecified)	FBA Mtb inh 93 (no result: GDH-TPI counter-1) | Mtb FBA confirm 98 | GDH-TPI counter-2 69
COC(=O)Cc1c(C)c2ccc(OCC(=O)N3CCC(C)CC3)c(C)c2oc1=O	FBA Mtb inh 84.3 | Mtb FBA confirm 54.3 | GDH-TPI counter-2 50.5
O=c1oc2ccccc2c(O)c1Sc1ccc(Cl)cc1	BoNT-F LC inh inconclusive
CCCCn1c(CCNC(=O)c2cccs2)nc2ccccc21	none
O=C(CN1C(=O)c2cccc3cccc1c23)N1CCc2ccccc2C1	none
Cc1ccc2nc(-c3ccc(NC(=O)CNC4CC4)cc3)sc2c1	FBA Mtb inh 28 | Mtb FBA confirm 48 | GDH-TPI counter-2 39
NC(=O)C1(N2CCCCC2)CCN(C(=O)c2cccn3c(=O)c4cc(Cl)ccc4nc23)CC1	FBA Mtb inh 39.9 | Mtb FBA confirm inactive | GDH-TPI counter-2 inactive
CCCCCn1c(N)c(C(=O)NCCN2CCOCC2)c2nc3ccccc3nc21	FBA Mtb inh 65.0 | Mtb FBA confirm active | GDH-TPI counter-2 active
COc1cc(NS(=O)(=O)c2ccc(N/C=C\C(=O)c3ccc(C)cc3)cc2)nc(OC)n1	FBA Mtb inh 29.9 | Mtb FBA confirm 35.6 | GDH-TPI counter-2 22.1
CC1=C(C(=O)Nc2ccccn2)C(c2cn(C)nc2C)C2=C(CCCC2=O)N1 (stereo unspecified)	FBA Mtb inh 37 | Mtb FBA confirm active | GDH-TPI counter-2 171
COC(=O)c1c(NC(=O)c2cccnc2)sc(C)c1C	none
Cc1cccc(NC(=O)c2cc3c(s2)-c2c(C)cccc2OC3)n1	none
COc1ccc2c(c1)CCc1cc(C(=O)N3CCN(c4ccc(N5CCOCC5)nn4)CC3)sc1-2	FBA Mtb inh 41, GDH-TPI counter-1 34 | Mtb FBA confirm active | GDH-TPI counter-2 195
Cc1nn(Cc2ccccc2Cl)c(C)c1NC(=O)c1ccn(C)n1	none
COc1cccc(NC(=O)c2sc3nc(N4CCOCC4)c4c(c3c2N)CCCC4)c1	FBA Mtb inh 29.0 | Mtb FBA confirm 48.3 | GDH-TPI counter-2 45.0
NC(=O)COc1ccc2oc(-c3ccccc3)cc(=O)c2c1	FBA Mtb inh 77 | Mtb FBA confirm inactive | GDH-TPI counter-2 inactive
CN=C(c1ccc(C)cc1)n1c(=S)nc(-c2ccc(C)cc2)n(C)c1=S	none
COc1ccc(-c2nc3ccccc3o2)cc1NC(=O)c1ccc(Br)o1	none
S=C(c1c[nH]c2ccccc12)N1CCCC1	none
Cc1nn(-c2ccccn2)c2c1-c1nc(N)ncc1CC2	FBA Mtb inh 30 | Mtb FBA confirm inactive | GDH-TPI counter-2 inactive
COc1ccccc1OCC(=O)N(Cc1nc(-c2ccccc2)no1)C(C)C	none
CCN(c1cccc(C)c1)S(=O)(=O)c1ccc2c(c1)oc(=O)n2C	FBA Mtb inh 79 | Mtb FBA confirm 49 | GDH-TPI counter-2 46
Cc1ccc(C(=O)Cn2c(=N)n(CCN3CCOCC3)c3ccccc32)cc1	none
CC(=O)Nc1ncnc2c1c(-c1ccc(Cl)cc1)nn2C(C)(C)C	FBA Mtb inh 49.5 | Mtb FBA confirm 80.8 | GDH-TPI counter-2 75.1
O=C(COC(=O)c1ccccn1)Nc1ccccc1Cl	none
Cc1coc2c1c(C)cc1oc(=O)c(CC(=O)NCCC(=O)O)c(C)c12	FBA Mtb inh 91 | Mtb FBA confirm 62 | GDH-TPI counter-2 57
COc1ccc2[nH]c(C(=O)O)c(CCNC(C)=O)c2c1	FBA Mtb inh 49 | Mtb FBA confirm 125 | GDH-TPI counter-2 106
Cc1cc(NC(=O)c2ccc([N+](=O)[O-])cc2Cl)ccc1NC(=O)c1ccco1	none
COc1cc(C(=O)C(O)c2ccc(O)c(OC)c2)ccc1O (stereo unspecified)	none
Cc1ccc2[nH]c(-c3cccc(F)c3)cc(=O)c2c1	none
COc1ccc(S(=O)(=O)N2CCC[C@H]2C(=O)N2CCC[C@H]2C(=O)NCc2ccccn2)cc1C	none (no result: FBA Mtb inh, GDH-TPI counter-1)
CCOC(=O)C1(Cc2cccc(OC)c2)CCN(Cc2cccc3cnccc23)CC1	none
COc1ccc(-c2c(C)oc3c(CN4CCCCC4C)c(O)ccc3c2=O)cc1OC (stereo unspecified)	FBA Mtb inh 41.8, GDH-TPI counter-1 34.1 | Mtb FBA confirm inactive | GDH-TPI counter-2 inactive
O=C1c2ccccc2NC(c2ccccc2F)N1NS(=O)(=O)c1ccccc1 (stereo unspecified)	none
Cc1ccc2nc(-c3ccc(NC(=O)CCS(=O)(=O)c4ccccc4)cc3)sc2c1	FBA Mtb inh 44 | Mtb FBA confirm inactive | GDH-TPI counter-2 inactive
Nc1c(Cl)cc(Cl)cc1C(=O)OCC(=O)N1CCCC1	FBA Mtb inh 94.6 | Mtb FBA confirm 137.2 | GDH-TPI counter-2 106.6
O=C(Cc1cccs1)N1CCN(c2ccccn2)CC1	FBA Mtb inh 29, Bead autofluor inconclusive | Mtb FBA confirm 54 | GDH-TPI counter-2 43
FC(F)(F)c1cnc2c(c1)[nH]c(=S)n2-c1ccc(Cl)cc1	none
COc1ccccc1Oc1ccccc1[N+](=O)[O-]	none
COc1ccc(-n2c(Cc3cccn3C)nnc2SCC(=O)NCc2ccc(F)cc2)cc1	none
Cc1ccc(-n2nc(C)c3c(C)c(CCC(=O)NC(C)c4ccccc4)c(C)nc32)cc1 (stereo unspecified)	none
CC(=NCc1cccnc1)c1c(O)n(-c2ccc(Cl)cc2)c(=O)[nH]c1=O	none
COc1ccc2oc(C(=O)NC3(C)CCS(=O)(=O)C3)c(C)c2c1 (stereo unspecified)	FBA Mtb inh 39.5 | Mtb FBA confirm active | GDH-TPI counter-2 active
Cn1c(O)c(C(c2ccccn2)c2c(O)n(C)c(=S)n(C)c2=O)c(=O)n(C)c1=S	none
CCCCCCNC(=O)c1cc(-c2ccco2)nc2ccccc12	none
COCCCn1c(N)c(C(=O)NCCC(C)C)c2nc3ccccc3nc21	FBA Mtb inh 34 | Mtb FBA confirm 74 | GDH-TPI counter-2 62
c1ccc2oc(SCc3cn4ccsc4n3)nc2c1	none
CN(C)/C=C/C(=O)c1ccc2noc(-c3ccccc3)c2c1	none
